Experiment [1] can be described thus: NCI Yeast Anticancer Drug Screen. Data for the rad50 strain (AID 155).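 Further: 0% = growth of vehicle-only cultures of the same strain.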 To be noted: S. cerevisiae rad50 strain growth inhibition, active compounds read high. The essentials: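 Yeast carrying a defined DNA repair defect were exposed to test compounds, and growth was compared with vehicle-treated controls to give percent inhibition.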
Experiment [2] in a line: NCI Yeast Anticancer Drug Screen. Data for the mec2-1 strain (AID 157). To be noted: S. cerevisiae mec2-1 strain, active compounds read high. The method in brief: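 mec2-1 yeast strain, carrying an alteration in DNA damage repair or cell cycle control, was exposed to compounds; growth inhibition was measured relative to vehicle-treated controls.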
Experiment [3] in a line: NCI Yeast Anticancer Drug Screen. Data for the sgs1 mgt1 strain (AID 161).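 Further: 0% = growth of cultures given vehicle only.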 Conditions: S. cerevisiae sgs1 mgt1 strain, active compounds read high. The method in brief:
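Yeast cells carrying a defined DNA-repair defect were exposed to test compounds. Growth inhibition was measured relative to vehicle-treated controls.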

Experiment [4] in a line: NCI Yeast Anticancer Drug Screen. Data for the cln2 rad14 strain (AID 165).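 Further: 0% = growth equal to vehicle treated cultures.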 To be noted: S. cerevisiae cln2 rad14 strain, active compounds read high. The method in brief:
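Yeast carrying cln2 and rad14 alterations (cell cycle control and DNA damage repair) were exposed to compounds. Growth inhibition was measured against vehicle-treated controls.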

The nature of experiment [5]: NCI Yeast Anticancer Drug Screen. Data for the bub3 strain (AID 167). Conditions: S. cerevisiae bub3 mutant strain, active compounds read high. The essentials: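 Compounds were applied to a genetically altered yeast strain carrying a cell-cycle control defect. Growth inhibition was scored against vehicle-treated controls.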
Experiment [6] is described as follows: NCI Yeast Anticancer Drug Screen. Data for the mlh1 rad18 strain (AID 175). Conditions: S. cerevisiae mlh1 rad18 strain growth inhibition, active compounds read high. The essentials: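 Growth inhibition of the yeast strain was measured after compound exposure and expressed relative to vehicle-treated controls. The strain carries defined defects in DNA damage repair.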

Setting [7] is: at 5.0 µM (retest, dose inferred, filed as 0.5).
Where [8] appears, read: at 50.0 µM (retest, dose inferred, filed as 5.0).

This is part of a sample that, as a whole, favours compounds with a hit. Of some 79,000 tested, about 15% had one in any assay. Unmarked numbers belong to inactive results. Active and inactive are the calls of the source. No stated cut-off is given here; in the data, active means growth inhibition above about 70%; inactive means the rest.

This note sets out measurements from PubChem BioAssay (NCI).

Regarding `Cc1[nH]nc(C(=O)OC(C)C)c1N=NN(C)C`, the growth inhibition was -65% in experiment [1] (setting [7]); 94% (active) in experiment [1] (setting [8]); 98.2% (active) in experiment [1] (at 50.0 µM); -43% in experiment [2] (setting [7]); 98% (active) in experiment [2] (setting [8]); 98.7% (active) in experiment [2] (at 50.0 µM). Moreover, the growth inhibition in experiment [3] (setting [7]) was -46%; in experiment [3] (setting [8]) it was 96% (active); in experiment [3] (at 50.0 µM) it was 96.2% (active); in experiment [4] (setting [7]), -69%; in experiment [4] (setting [8]), 97% (active); in experiment [4] (at 50.0 µM) it was 97.3% (active). For the same molecule, the growth inhibition in experiment [5] (setting [7]) is -64%; in experiment [5] (setting [8]) it was 95% (active); in experiment [5] (at 50.0 µM), 98.3% (active); in experiment [6] (setting [7]) it was -115%; in experiment [6] (setting [8]), 95% (active); in experiment [6] (at 50.0 µM), 98.7% (active).
For `Nc1cc(Cl)c(I)cc1Cl`, the growth inhibition in experiment [1] (setting [7]) was 7%; in experiment [1] (setting [8]) it was 98% (active); in experiment [1] (at 50.0 µM), 74.5% (active); in experiment [2] (setting [7]), -15%; in experiment [2] (setting [8]), 99% (active); in experiment [2] (at 50.0 µM), 15.8%. In addition, the growth inhibition in experiment [3] (setting [7]) is -1%; in experiment [3] (setting [8]) it was 100% (active); in experiment [3] (at 50.0 µM), 50.1%; in experiment [4] (setting [7]), -7%; in experiment [4] (setting [8]), 97% (active); in experiment [4] (at 50.0 µM), 32.3%. The growth inhibition in experiment [5] (setting [7]) was -8%; in experiment [5] (setting [8]), 99% (active); in experiment [5] (at 50.0 µM), 69.2%; in experiment [6] (setting [7]) it was 34%; in experiment [6] (setting [8]), 99% (active); in experiment [6] (at 50.0 µM), 86.8% (active).
In the case of `O=C1C=CC(=O)N1c1ccccc1[N+](=O)[O-]`, the growth inhibition is 98% (active) in experiment [1] (setting [7]); 99% (active) in experiment [1] (setting [8]); 99.5% (active) in experiment [1] (at 50.0 µM); 99% (active) in experiment [2] (setting [7]); 100% (active) in experiment [2] (setting [8]); 99.5% (active) in experiment [2] (at 50.0 µM). Moreover, the growth inhibition in experiment [3] (setting [7]) is 98% (active); in experiment [3] (setting [8]) it was 99% (active); in experiment [3] (at 50.0 µM) it was 99.4% (active); in experiment [4] (setting [7]), 90% (active); in experiment [4] (setting [8]), 99% (active); in experiment [4] (at 50.0 µM), 99.6% (active). Moreover, the growth inhibition is 97% (active) in experiment [5] (setting [7]); 100% (active) in experiment [5] (setting [8]); 99.5% (active) in experiment [5] (at 50.0 µM); 98% (active) in experiment [6] (setting [7]); 100% (active) in experiment [6] (setting [8]); 99.5% (active) in experiment [6] (at 50.0 µM).
For `C=CCOc1c(CCC)cc(CN)cc1CCC`, the growth inhibition in experiment [1] (setting [7]) is -2%; in experiment [1] (setting [8]) it was 2%; in experiment [1] (at 50.0 µM) it was 4.45%; in experiment [2] (setting [7]), -2%; in experiment [2] (setting [8]) it was -6%; in experiment [2] (at 50.0 µM), -8.2%. The growth inhibition in experiment [3] (setting [7]) was 5%; in experiment [3] (setting [8]) it was 23%; in experiment [3] (at 50.0 µM), 24.6%; in experiment [4] (setting [7]), 1%; in experiment [4] (setting [8]), -7%; in experiment [4] (at 50.0 µM) it was 58.5%. Besides, the growth inhibition in experiment [5] (setting [7]) was -3%; in experiment [5] (setting [8]), 7%; in experiment [5] (at 50.0 µM), 2.55%; in experiment [6] (setting [7]) it was -1%; in experiment [6] (setting [8]) it was 11%; in experiment [6] (at 50.0 µM), 49.8%.
Turning to `Cc1nc(C(N)=S)sc1C(=O)CC(=O)C(=O)Nc1nc2ccccc2[nH]1`, the growth inhibition in experiment [1] (setting [7]) is 10%; in experiment [1] (setting [8]), -9%; in experiment [1] (at 50.0 µM), -7.35%; in experiment [2] (setting [7]), 11%; in experiment [2] (setting [8]), 24%; in experiment [2] (at 50.0 µM), 23.1%. For the same molecule, the growth inhibition was 13% in experiment [3] (setting [7]); -110% in experiment [3] (setting [8]); -24.9% in experiment [3] (at 50.0 µM); 7% in experiment [4] (setting [7]); 3% in experiment [4] (setting [8]); 2.85% in experiment [4] (at 50.0 µM). The growth inhibition in experiment [5] (setting [7]) is 11%; in experiment [5] (setting [8]), -7%; in experiment [5] (at 50.0 µM), 1.75%; in experiment [6] (setting [7]) it was 12%; in experiment [6] (setting [8]), 25%; in experiment [6] (at 50.0 µM), -42.5%.
Regarding `C[N+]1(C)C/C(=C\C=C\c2ccccc2)C(=O)/C(=C/C=C/c2ccccc2)C1`, the growth inhibition in experiment [1] (setting [7]) is 17%; in experiment [1] (setting [8]) it was 17%; in experiment [1] (at 50.0 µM), 93.2% (active); in experiment [2] (setting [7]) it was 9%; in experiment [2] (setting [8]) it was 9%; in experiment [2] (at 50.0 µM) it was 92.1% (active). Moreover, the growth inhibition in experiment [3] (setting [7]) was 17%; in experiment [3] (setting [8]), 17%; in experiment [3] (at 50.0 µM), 92.6% (active); in experiment [4] (setting [7]), 0%; in experiment [4] (setting [8]) it was 0%; in experiment [4] (at 50.0 µM), 91.5% (active). Further, the growth inhibition in experiment [5] (setting [7]) was -2%; in experiment [5] (setting [8]) it was -2%; in experiment [5] (at 50.0 µM), 93.9% (active); in experiment [6] (setting [7]), 9%; in experiment [6] (setting [8]), 9%; in experiment [6] (at 50.0 µM), 92.5% (active).
On to `CN(C)C(=S)NC(=S)Nc1ccc2ccccc2c1`, for which the growth inhibition in experiment [1] (setting [7]) was 5%; in experiment [1] (setting [8]), 88% (active); in experiment [1] (at 50.0 µM), 62.8%; in experiment [2] (setting [7]), 17%; in experiment [2] (setting [8]), 89% (active); in experiment [2] (at 50.0 µM), 40.9%. Also, the growth inhibition in experiment [3] (setting [7]) was 34%; in experiment [3] (setting [8]) it was 82% (active); in experiment [3] (at 50.0 µM) it was 66.2%; in experiment [4] (setting [7]) it was 8%; in experiment [4] (setting [8]), 87% (active); in experiment [4] (at 50.0 µM) it was 46.5%. In addition, the growth inhibition in experiment [5] (setting [7]) was 2%; in experiment [5] (setting [8]) it was 92% (active); in experiment [5] (at 50.0 µM), 57.4%; in experiment [6] (setting [7]), 12%; in experiment [6] (setting [8]), 92% (active); in experiment [6] (at 50.0 µM), 73.3% (active).
For `C=CCCCCCCCCC(=O)ON(Cc1ccc(O)c(OC)c1)C(=O)C(F)(F)F`, the growth inhibition in experiment [1] (setting [7]) is 3%; in experiment [1] (setting [8]), 73% (active); in experiment [1] (at 50.0 µM) it was 70.7% (active); in experiment [2] (setting [7]), -7%; in experiment [2] (setting [8]), 66%; in experiment [2] (at 50.0 µM), 84.3% (active). Besides, the growth inhibition in experiment [3] (setting [7]) is -8%; in experiment [3] (setting [8]) it was 67%; in experiment [3] (at 50.0 µM), 89.2% (active); in experiment [4] (setting [7]), 20%; in experiment [4] (setting [8]) it was 61%; in experiment [4] (at 50.0 µM), 85.5% (active). For the same molecule, the growth inhibition in experiment [5] (setting [7]) is -12%; in experiment [5] (setting [8]) it was 40%; in experiment [5] (at 50.0 µM) it was 90.5% (active); in experiment [6] (setting [7]), 7%; in experiment [6] (setting [8]) it was 86% (active); in experiment [6] (at 50.0 µM), 85.9% (active).
Regarding `CN(C)c1ccc(/C=C/C(=O)c2ccc([N+](=O)[O-])cc2)cc1`, the growth inhibition in experiment [1] (setting [7]) was 38%; in experiment [1] (setting [8]), 48%; in experiment [1] (at 50.0 µM), -21.7%; in experiment [2] (setting [7]), 45%; in experiment [2] (setting [8]) it was 42%; in experiment [2] (at 50.0 µM) it was -16%. Further, the growth inhibition in experiment [3] (setting [7]) is -9%; in experiment [3] (setting [8]), 24%; in experiment [3] (at 50.0 µM) it was -16.7%; in experiment [4] (setting [7]) it was 24%; in experiment [4] (setting [8]), 41%; in experiment [4] (at 50.0 µM) it was -4.5%. For the same molecule, the growth inhibition was 21% in experiment [5] (setting [7]); 23% in experiment [5] (setting [8]); -13.4% in experiment [5] (at 50.0 µM); 34% in experiment [6] (setting [7]); 45% in experiment [6] (setting [8]); -47.2% in experiment [6] (at 50.0 µM).
Regarding `CCNCC(O)COc1ccc2c(c1)[n+]([O-])nc(N)[n+]2[O-]` (stereo not given), the growth inhibition in experiment [1] (setting [7]) is 39%; in experiment [1] (setting [8]), 75% (active); in experiment [1] (at 50.0 µM), 61.1%; in experiment [2] (setting [7]), 31%; in experiment [2] (setting [8]), 88% (active); in experiment [2] (at 50.0 µM) it was 70% (active). Also, the growth inhibition is 42% in experiment [3] (setting [7]); 60% in experiment [3] (setting [8]); 62.8% in experiment [3] (at 50.0 µM); 42% in experiment [4] (setting [7]); 41% in experiment [4] (setting [8]); 40.9% in experiment [4] (at 50.0 µM). Also, the growth inhibition in experiment [5] (setting [7]) was 47%; in experiment [5] (setting [8]), 84% (active); in experiment [5] (at 50.0 µM) it was 63%; in experiment [6] (setting [7]) it was 50%; in experiment [6] (setting [8]) it was 91% (active); in experiment [6] (at 50.0 µM), 58.8%.
